Assay outcomes deposited in PubChem BioAssay by National Center for Advancing Translational Sciences (NCATS).
This is a sample that favours compounds with a hit; in the whole collection about 2.7% have one here.
Tau ThT inhib: inhibitors of human tau fibril formation, thioflavin T binding | 270,000 compounds, 2.1% hits | Potency, µM (highest dose often 57.4 µM), inactives show at the highest dose activity, negative = inhibition, usual class: inhibitors | recombinant tau K18 P301L, heparin-induced fibrillization, ThT fluorescence | AID 1460; further: potency means the concentration at half of the fitted maximal effect; nearly all actives have a fitted effect of over 55% in size
Target sequence (P10636 561-689 P618L limits assumed): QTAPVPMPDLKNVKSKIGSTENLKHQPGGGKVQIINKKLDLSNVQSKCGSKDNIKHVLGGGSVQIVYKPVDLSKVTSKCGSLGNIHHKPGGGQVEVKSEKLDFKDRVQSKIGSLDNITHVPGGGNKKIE
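ThT emission at 510 nm, taken 1 hr after adding 30 uM dye, quantifies aggregates formed when 20 uM heparin acts on human tau K18 P301L for 6 hr at 37 C.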
Tau fluor counter: counter-screen for tau fibril formation inhibitors. AID 1463. tau K18 P301L Alexa594 fluorescence, heparin fibrillization. 280,000 compounds, 0.93% hits. Potency, µM (top dose mostly 57.7 µM), for inactives: at the top dose activity change, negative = decrease; further: potency means the concentration at half of the fitted maximal effect; nearly all actives have a fitted effect of over 55% in size
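Human tau K18 P301L (15 uM unlabeled, 0.24 uM Alexa 594-labeled) in 100 mM sodium acetate pH 7 with 20 uM heparin, 6 hr at 37 C. ThT 30 uM added, 1 hr ambient; Alexa 594 FP and total fluorescence read at 555/632 nm.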
Tau fibril FP: inhibitors of human tau fibril formation; Potency, µM (series often up to 57.7 µM), for inactives: top-dose activity, negative = inhibition, hits mostly inhibitors; P10636; K18 P301L tau heparin fibrillization, Alexa594 FP, 6 h; 280,000 compounds, 0.39% hits; further: potency means the concentration at half of the fitted maximal effect; nearly all actives have a fitted effect of over 55% in size
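Steps: dispense K18 P301L tau (15 uM plus 0.24 uM Alexa 594 tracer, final) in pH 7 sodium acetate; add compound; add heparin (20 uM final); incubate 6 hr, 37 C; add ThT (30 uM final); after 1 hr ambient, read FP.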
FBPA coupling cs: counter-screen for Giardia aldolase inhibitors: coupling enzyme system | 290,000 compounds, 0.67% hits | AID 2472 | coupling enzyme system counterscreen, AmpLite Red fluorescence | activity change, negative = inhibition, % at 58.2 µM, hits read low; in the data active means activity change below about -30%
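First, compound is pin-transferred into glyceraldehyde-3-phosphate coupling-enzyme reagent at 57.5 uM final and held 10 min at RT. Next, substrate, coupling system and AmpLite Red are added. After 20 min RT, fluorescence (525/598 nm) is read.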
Active calls of the source: *; [ ] = remark or other dose. Unless noted, the call rests on the fitted dose curve; in most records, active means well fitted curve in the direction sought with a large enough effect; inconclusive means small, poorly fitted or top-dose-only effect, or another doubt; inactive means no such curve, though single readings can be large; an effect the other way counts as inactive or inconclusive. On the % scale 0 is the no-effect control and ±100 the full control effect.

Cc1ccc(C)n1-c1cccc(N)c1 was read as Tau ThT inhib 15.8µM*, Tau fluor counter inconclusive, Tau fibril FP -11.5% and FBPA coupling cs -8.9.
CN1CC(O)C2=CC(=O)C(=O)C=C21 (stereo not drawn) was read as Tau ThT inhib 3.16µM*, Tau fluor counter 5.62µM*[quencher] and Tau fibril FP 12.6µM*.
Screening O=C(O)c1cc([N+](=O)[O-])ccc1NCCCc1ccccc1 returned Tau ThT inhib 3.55µM*, Tau fluor counter -8.2%, Tau fibril FP 2.1% and FBPA coupling cs -6.2.
For COc1ccc(-c2nc(C)ncc2N=Nc2ccccc2)cc1 the results were Tau ThT inhib inconclusive, Tau fluor counter inconclusive, Tau fibril FP 14.6% and FBPA coupling cs 0.4.
Screening Cc1cc(C)c(Cn2c3ccccc3c3cnn(CC(=O)NCCCc4ccccc4)c(=O)c32)c(C)c1 returned Tau ThT inhib 15.5%, Tau fluor counter 4.6% and Tau fibril FP 0.5%.
Screening O=C1OC(c2ccc(Cl)cc2)=N/C1=C\C=C\c1ccco1 returned Tau ThT inhib inconclusive, Tau fluor counter -13.2%, Tau fibril FP -15.2% and FBPA coupling cs 0.8.
Screening CCN1CCN(c2cc(N3CCc4ccccc4C3)c(F)cc2[N+](=O)[O-])CC1 returned Tau ThT inhib 14.1µM*, Tau fluor counter -21.6%, Tau fibril FP 5.7% and FBPA coupling cs -2.7.
For COc1ccc2nc(-n3c(O)c(C4=c5ccccc5=NC4=O)[nH]c3=S)sc2c1 the results were Tau ThT inhib 2.24µM*, Tau fluor counter 8.91µM*[quencher], Tau fibril FP inconclusive and FBPA coupling cs 1.6.
For COc1cccc(NC(=O)Cn2c(=O)n(Cc3ccccc3)c(=O)c3ccccc32)c1 the results were Tau ThT inhib 4.7%, Tau fluor counter -12.0% and Tau fibril FP inconclusive.
`Cc1[nH]c2ccccc2c1/C=N/Nc1ccccc1[N+](=O)[O-]` gave Tau ThT inhib 1.78µM*, Tau fluor counter 2µM*[quencher], Tau fibril FP inconclusive and FBPA coupling cs -8.4.
`CCn1c(=O)c(C(=O)Nc2ccc(C(C)=O)cc2)nc2ccccc21` gave Tau ThT inhib inconclusive, Tau fluor counter -5.8% and Tau fibril FP 3.6%.
For COc1ccc(/C=C(\C#N)c2nc(-c3ccc(Cl)c(Cl)c3)cs2)cc1OC the results were Tau ThT inhib inconclusive, Tau fluor counter -14.3% and Tau fibril FP -4.5%.
Screening COc1cccc(NC(CNS(=O)(=O)c2ccc(Cl)cc2)c2ccccc2)c1 (stereo not drawn) returned Tau ThT inhib -9.0%, Tau fluor counter 10µM*[quencher] and Tau fibril FP 10.3%.
`CCOC(=O)c1c(C)[nH]c2c1cc(O)c1ccccc12` gave Tau ThT inhib 15.8µM*, Tau fluor counter inconclusive, Tau fibril FP -3.2% and FBPA coupling cs -33.2*.
For NCCC[C@@H](CC(=O)N[C@@H]1CCNC[C@H]1C(=O)N[C@H](CC(=O)N[C@@H](CCC(=O)O)CC(=O)O)Cc1ccccc1)NC(=O)C[C@H](Cc1ccccc1)NC(=O)[C@@H]1CNCC[C@H]1N the results were Tau ThT inhib -16.4%, Tau fluor counter -14.4%, Tau fibril FP -0.1% and FBPA coupling cs 2.0.
COc1cc(/C=C2\SC(=S)N(C(C(=O)O)c3ccccc3)C2=O)ccc1O (stereo not drawn) was read as Tau ThT inhib 7.08µM*, Tau fluor counter -10.1%, Tau fibril FP -7.3% and FBPA coupling cs 11.9.
Screening COc1ccc(S(=O)(=O)/N=C2/NC(=O)/C(=C\c3cc(OC)c(OC)cc3[N+](=O)[O-])S2)cc1 returned Tau ThT inhib 22.4µM*, Tau fluor counter inconclusive, Tau fibril FP -3.3% and FBPA coupling cs 8.1.
`CC(=O)Nc1ccc(-c2csc(Nc3ccc(S(N)(=O)=O)cc3)n2)cc1` gave Tau ThT inhib inconclusive, Tau fluor counter -16.4%, Tau fibril FP 9.1% and FBPA coupling cs -2.5.
`Cc1ccc(C(=O)c2sc(Nc3ccccc3)c(S(=O)(=O)c3ccccc3)c2N)c(C)c1` gave Tau ThT inhib -7.8%, Tau fluor counter -6.4% and Tau fibril FP -10.5%.
Screening O=c1cc(N2CCc3ccccc32)[nH]c(=O)n1-c1ccc(Br)cc1 returned Tau ThT inhib 28.2µM*, Tau fluor counter -27.6%, Tau fibril FP inconclusive and FBPA coupling cs -12.7.
COc1ccc2[nH]c(=O)c3c(c2c1)OC(C)(C)C=C3 was read as Tau ThT inhib -10.2%, Tau fluor counter -17.6%, Tau fibril FP -6.0% and FBPA coupling cs -19.3.
CCc1cc2c(nc1CC)CCN(CC/C(C)=N/OC[C@@H](O)COCc1ccco1)C2 was read as Tau ThT inhib -2.0%[11.5 µM], Tau fluor counter -6.8%[11.6 µM], Tau fibril FP -3.3%[11.6 µM] and FBPA coupling cs 3.1.
`CC1=NN(c2ccc([N+](=O)[O-])cc2)C(=O)C1[N+](=O)[O-]` (stereo not drawn) gave Tau ThT inhib 12.6µM*, Tau fluor counter inconclusive, Tau fibril FP -0.6% and FBPA coupling cs 2.5.
Cc1ccc(-c2nc(CS(=O)(=O)CC(=O)NCCc3ccccc3)c(C)o2)cc1 was read as Tau ThT inhib 10.6%, Tau fluor counter 8.6% and Tau fibril FP -3.1%.
Screening COc1cc(C2CC(=O)N3CN(Cc4ccco4)CSC3=C2C#N)ccc1OCc1ccccc1 (stereo not drawn) returned Tau ThT inhib 20µM*, Tau fluor counter inconclusive, Tau fibril FP inconclusive and FBPA coupling cs -10.1.
Screening COc1cccc(CNC(=O)C2Cc3cc(S(=O)(=O)N4CCCCCC4)ccc3N2C(C)=O)c1 (stereo not drawn) returned Tau ThT inhib -13.8%, Tau fluor counter -22.0% and Tau fibril FP -5.5%.
`CN(/N=C/c1cc([N+](=O)[O-])ccc1O)c1ccccc1` gave Tau ThT inhib inconclusive, Tau fluor counter -19.6%, Tau fibril FP 0.9% and FBPA coupling cs 0.6.
Screening O=C(Nc1cccc(-c2csc(Nc3cccc(C(F)(F)F)c3)n2)c1)c1cc([N+](=O)[O-])cc(C(F)(F)F)c1 returned Tau ThT inhib inconclusive, Tau fluor counter 2.51µM*[quencher], Tau fibril FP 6.5% and FBPA coupling cs -0.2.
Screening O=C1C([N+](=O)[O-])=C(O)c2cccc3cccc1c23 returned FBPA coupling cs -50.7*.
For COC(=O)CN1C(=O)CSc2ccc(S(=O)(=O)Nc3cccc(Cl)c3C)cc21 the results were Tau ThT inhib 4.1%, Tau fluor counter -15.7% and Tau fibril FP -5.0%.
COc1ccc2cc3c(N)c(C(=O)N4CCCC4)sc3nc2c1 was read as Tau ThT inhib 11.2µM*, Tau fluor counter inconclusive, Tau fibril FP 5.4% and FBPA coupling cs -0.9.
For Cc1[nH]c2ccccc2c1/C=N/NC(=O)c1cc(-c2cccs2)[nH]n1 the results were Tau ThT inhib 5.62µM*, Tau fluor counter 12.6µM*[quencher], Tau fibril FP inconclusive and FBPA coupling cs -6.1.
CCOc1ccc(C2NC(=O)C(C#N)=C(S)N2c2ccc(OC)cc2)cc1OC (stereo not drawn) was read as Tau ThT inhib inconclusive, Tau fluor counter -21.8%, Tau fibril FP inconclusive and FBPA coupling cs 4.5.
For CCc1ccc(CN(C)C(=O)C2CCC(=O)N(CC3CCCCC3)C2)cc1 (stereo not drawn) the results were FBPA coupling cs -0.6.
Screening O=C(Nc1ccc(N2CCOCC2)cc1)c1ccc2nc(-c3ccco3)c(-c3ccco3)nc2c1 returned Tau ThT inhib 2.51µM*, Tau fluor counter inconclusive, Tau fibril FP -6.2% and FBPA coupling cs -3.1.
For N#Cc1cc2ccc(N3CCOCC3)cc2cc1C#N the results were Tau ThT inhib inconclusive, Tau fluor counter -13.3%, Tau fibril FP -13.0% and FBPA coupling cs -42.7*.
